According to the supplement of paper PMC10849652:
Targets with a hit are over-represented here; the source holds about 7,900 in all. About 0.6% of all pairs of compound and target were hits. Unmarked numbers belong to inactive results.

What was measured:
Assay in all cases: log2 fold change, soluble protein after heating vs DMSO (PISA); higher = thermal stabilisation; K562 cells, 10 uM, 30 min; active = over 0.2 and 3.5 SD of the protein, either way, in both replicates (recomputed)
[1] = compound: NC(=O)Nc1cc(-c2cccc(F)c2)sc1C(=O)N[C@H]1CCCNC1
Procedure, shortened: (§1)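 Values are thermal stability changes relative to control samples and are taken from duplicates. They are stated as log2 fold changes. Before quantification by TMTpro 16plex LC-MS/MS with equalised channel sums, K562 cells at 2×10^6 cells/mL were treated with 10 μM compound for 30 min, heated in aliquots for 3 min across 48°C-58°C, pooled, extracted in PBS with 0.5% NP-40 at 4°C, and centrifuged at 21,000xg for 90 min to give the soluble supernatant.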

[2] = compound: NC(=O)c1cnc(N[C@@H]2CCCC[C@@H]2N)nc1Nc1cccc(-n2nccn2)c1
Procedure, shortened: as §1

[3] = compound: NC1(c2ccc(-c3nc4ccn5c(=O)[nH]nc5c4cc3-c3ccccc3)cc2)CCC1
Procedure, shortened: as §1

[4] = compound: NCC(=O)Nc1ccc(-n2nc(C(F)(F)F)cc2-c2ccc3c(ccc4ccccc43)c2)cc1
Procedure, shortened: as §1

entinostat = compound: Nc1ccccc1NC(=O)c1ccc(CNC(=O)OCc2cccnc2)cc1 [entinostat]
Procedure, shortened: as §1

vorinostat = compound: O=C(CCCCCCC(=O)Nc1ccccc1)NO [vorinostat]
Procedure, shortened: as §1

citarinostat = compound: O=C(CCCCCCNC(=O)c1cnc(N(c2ccccc2)c2ccccc2Cl)nc1)NO [citarinostat]
Procedure, shortened: as §1

silmitasertib = compound: O=C(O)c1ccc2c(c1)nc(Nc1cccc(Cl)c1)c1ccncc12 [silmitasertib]
Procedure, shortened: as §1

[5] = compound: O=C1NC(=O)C(c2cnc3ccccn23)=C1c1cn2c3c(cc(F)cc13)CN(C(=O)N1CCCCC1)CC2
Procedure, shortened: as §1

[6] = compound: c1cc(OCCN2CCCCC2)cc(-c2n[nH]c3ccc(-c4nnc[nH]4)cc23)c1
Procedure, shortened: as §1

entospletinib = compound: c1cn2cc(-c3ccc4cn[nH]c4c3)nc(Nc3ccc(N4CCOCC4)cc3)c2n1 [entospletinib]
Procedure, shortened: as §1

Sequence of UniProt P51571 (P51571 whole entry, looked up): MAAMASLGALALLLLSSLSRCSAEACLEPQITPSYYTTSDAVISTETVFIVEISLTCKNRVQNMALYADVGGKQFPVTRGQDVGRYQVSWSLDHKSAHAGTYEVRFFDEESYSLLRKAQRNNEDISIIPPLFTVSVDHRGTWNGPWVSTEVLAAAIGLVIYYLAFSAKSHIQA
Sequence of UniProt Q8WVK2 (Q8WVK2 whole entry, looked up): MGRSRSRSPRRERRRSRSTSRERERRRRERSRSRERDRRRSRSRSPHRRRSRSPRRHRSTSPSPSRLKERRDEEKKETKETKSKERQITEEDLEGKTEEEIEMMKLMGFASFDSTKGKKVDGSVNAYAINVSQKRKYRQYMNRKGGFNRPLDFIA
Sequence of UniProt Q9Y5B9 (Q9Y5B9 whole entry, looked up): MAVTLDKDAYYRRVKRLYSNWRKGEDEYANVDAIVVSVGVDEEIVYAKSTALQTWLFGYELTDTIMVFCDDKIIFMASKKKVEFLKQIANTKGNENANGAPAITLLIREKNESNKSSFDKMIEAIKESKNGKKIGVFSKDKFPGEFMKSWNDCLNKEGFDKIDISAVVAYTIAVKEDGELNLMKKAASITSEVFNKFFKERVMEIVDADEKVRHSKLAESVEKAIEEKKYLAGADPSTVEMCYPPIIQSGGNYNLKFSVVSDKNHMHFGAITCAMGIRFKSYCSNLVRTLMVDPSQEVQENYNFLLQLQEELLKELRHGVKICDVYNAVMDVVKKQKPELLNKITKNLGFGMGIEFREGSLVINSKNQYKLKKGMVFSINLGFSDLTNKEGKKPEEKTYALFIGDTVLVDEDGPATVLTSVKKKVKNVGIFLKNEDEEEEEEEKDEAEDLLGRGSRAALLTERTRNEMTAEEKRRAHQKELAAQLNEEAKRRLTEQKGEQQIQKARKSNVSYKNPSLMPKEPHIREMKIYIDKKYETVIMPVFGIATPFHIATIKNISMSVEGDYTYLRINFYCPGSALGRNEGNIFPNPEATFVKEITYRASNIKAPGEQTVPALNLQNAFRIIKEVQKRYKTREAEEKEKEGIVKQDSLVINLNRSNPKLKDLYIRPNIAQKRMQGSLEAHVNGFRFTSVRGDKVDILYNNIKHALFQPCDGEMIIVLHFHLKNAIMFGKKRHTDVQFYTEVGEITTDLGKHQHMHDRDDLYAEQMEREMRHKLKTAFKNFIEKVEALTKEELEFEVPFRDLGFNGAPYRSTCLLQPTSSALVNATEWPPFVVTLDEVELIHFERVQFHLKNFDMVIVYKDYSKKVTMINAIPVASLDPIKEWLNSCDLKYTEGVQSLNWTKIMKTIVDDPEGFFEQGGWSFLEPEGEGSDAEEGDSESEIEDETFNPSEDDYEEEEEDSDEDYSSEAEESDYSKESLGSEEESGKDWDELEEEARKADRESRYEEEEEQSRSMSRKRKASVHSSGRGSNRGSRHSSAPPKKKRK
Sequence of UniProt P04183 (P04183 whole entry, looked up): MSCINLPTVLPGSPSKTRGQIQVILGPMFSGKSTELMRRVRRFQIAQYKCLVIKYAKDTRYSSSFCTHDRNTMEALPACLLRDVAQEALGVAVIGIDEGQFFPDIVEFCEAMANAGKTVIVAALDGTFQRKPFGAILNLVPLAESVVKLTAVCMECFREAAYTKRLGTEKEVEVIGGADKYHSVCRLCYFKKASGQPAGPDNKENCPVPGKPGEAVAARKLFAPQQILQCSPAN
Sequence of UniProt Q08945 (Q08945 whole entry, looked up): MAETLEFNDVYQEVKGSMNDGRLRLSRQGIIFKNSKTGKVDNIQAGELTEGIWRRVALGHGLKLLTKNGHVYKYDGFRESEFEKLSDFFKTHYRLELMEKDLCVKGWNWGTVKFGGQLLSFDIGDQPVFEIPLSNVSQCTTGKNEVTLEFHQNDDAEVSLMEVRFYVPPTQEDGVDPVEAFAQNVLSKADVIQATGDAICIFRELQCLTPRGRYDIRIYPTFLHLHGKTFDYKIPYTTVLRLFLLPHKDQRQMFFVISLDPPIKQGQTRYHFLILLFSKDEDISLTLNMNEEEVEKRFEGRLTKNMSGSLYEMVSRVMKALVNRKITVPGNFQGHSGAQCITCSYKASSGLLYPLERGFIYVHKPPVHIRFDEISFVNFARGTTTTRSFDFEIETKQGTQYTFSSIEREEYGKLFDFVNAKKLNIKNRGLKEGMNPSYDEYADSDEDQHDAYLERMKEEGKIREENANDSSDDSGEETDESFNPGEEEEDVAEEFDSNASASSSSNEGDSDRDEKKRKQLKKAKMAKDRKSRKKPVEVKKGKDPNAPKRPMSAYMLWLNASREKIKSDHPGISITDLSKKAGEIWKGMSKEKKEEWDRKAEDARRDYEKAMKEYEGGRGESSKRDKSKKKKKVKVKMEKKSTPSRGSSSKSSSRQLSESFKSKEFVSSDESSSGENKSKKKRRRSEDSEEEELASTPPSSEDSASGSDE
Sequence of UniProt Q9UNH7 (Q9UNH7 whole entry, looked up): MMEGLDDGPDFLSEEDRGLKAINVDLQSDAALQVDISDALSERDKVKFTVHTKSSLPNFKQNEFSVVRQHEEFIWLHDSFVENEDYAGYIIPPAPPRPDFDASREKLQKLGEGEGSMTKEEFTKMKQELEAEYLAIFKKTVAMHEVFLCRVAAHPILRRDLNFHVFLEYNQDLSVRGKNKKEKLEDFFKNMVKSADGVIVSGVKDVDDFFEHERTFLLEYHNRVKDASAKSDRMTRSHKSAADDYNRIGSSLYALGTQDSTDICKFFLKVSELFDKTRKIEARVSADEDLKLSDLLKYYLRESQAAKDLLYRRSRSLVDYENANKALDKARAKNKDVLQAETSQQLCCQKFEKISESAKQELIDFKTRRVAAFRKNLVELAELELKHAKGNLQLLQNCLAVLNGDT
Sequence of UniProt Q08170 (Q08170 whole entry, looked up): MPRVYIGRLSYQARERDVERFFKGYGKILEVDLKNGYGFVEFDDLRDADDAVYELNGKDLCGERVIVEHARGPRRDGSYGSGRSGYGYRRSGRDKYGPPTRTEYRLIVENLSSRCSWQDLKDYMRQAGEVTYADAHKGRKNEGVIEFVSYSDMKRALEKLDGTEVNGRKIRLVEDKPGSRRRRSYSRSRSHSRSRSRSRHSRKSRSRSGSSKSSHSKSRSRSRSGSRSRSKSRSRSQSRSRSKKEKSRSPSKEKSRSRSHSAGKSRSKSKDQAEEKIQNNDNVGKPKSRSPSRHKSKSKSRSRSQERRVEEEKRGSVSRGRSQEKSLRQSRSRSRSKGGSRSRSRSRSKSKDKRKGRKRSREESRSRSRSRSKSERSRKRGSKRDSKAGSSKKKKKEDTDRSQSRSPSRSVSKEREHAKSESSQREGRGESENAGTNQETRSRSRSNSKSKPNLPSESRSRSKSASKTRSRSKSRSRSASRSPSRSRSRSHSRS
Sequence of UniProt P12235 (P12235 whole entry, looked up): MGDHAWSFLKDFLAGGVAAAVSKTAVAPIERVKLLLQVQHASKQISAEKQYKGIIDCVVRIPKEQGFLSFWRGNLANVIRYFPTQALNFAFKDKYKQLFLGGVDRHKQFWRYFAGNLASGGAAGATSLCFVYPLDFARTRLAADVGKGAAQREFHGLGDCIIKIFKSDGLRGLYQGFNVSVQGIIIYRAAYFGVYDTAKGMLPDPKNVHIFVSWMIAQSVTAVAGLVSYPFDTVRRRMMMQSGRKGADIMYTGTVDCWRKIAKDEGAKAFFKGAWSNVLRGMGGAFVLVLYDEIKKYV
Sequence of UniProt Q9H5Q4 (Q9H5Q4 whole entry, looked up): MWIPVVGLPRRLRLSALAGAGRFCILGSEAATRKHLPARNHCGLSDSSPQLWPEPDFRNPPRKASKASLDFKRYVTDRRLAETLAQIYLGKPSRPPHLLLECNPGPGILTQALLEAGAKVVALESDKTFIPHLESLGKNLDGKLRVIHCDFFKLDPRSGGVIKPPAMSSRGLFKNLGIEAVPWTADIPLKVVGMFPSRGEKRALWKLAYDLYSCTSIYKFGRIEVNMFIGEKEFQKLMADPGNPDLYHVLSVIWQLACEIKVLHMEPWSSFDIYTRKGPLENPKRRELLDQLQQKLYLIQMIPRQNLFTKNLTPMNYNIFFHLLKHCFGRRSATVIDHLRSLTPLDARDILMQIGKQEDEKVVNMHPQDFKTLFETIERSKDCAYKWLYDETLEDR
Sequence of UniProt Q01085 (Q01085 whole entry, looked up): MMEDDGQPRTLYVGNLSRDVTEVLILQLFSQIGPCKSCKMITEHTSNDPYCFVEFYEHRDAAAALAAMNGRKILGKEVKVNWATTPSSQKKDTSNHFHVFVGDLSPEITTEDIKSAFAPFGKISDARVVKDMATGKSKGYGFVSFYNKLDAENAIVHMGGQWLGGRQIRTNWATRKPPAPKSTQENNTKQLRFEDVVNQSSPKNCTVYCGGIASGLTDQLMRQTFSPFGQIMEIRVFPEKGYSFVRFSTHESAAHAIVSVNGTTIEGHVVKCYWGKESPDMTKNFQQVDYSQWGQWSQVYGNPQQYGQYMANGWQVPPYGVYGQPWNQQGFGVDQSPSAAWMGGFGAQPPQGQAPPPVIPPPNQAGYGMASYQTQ
Sequence of UniProt P63165 (P63165 whole entry, looked up): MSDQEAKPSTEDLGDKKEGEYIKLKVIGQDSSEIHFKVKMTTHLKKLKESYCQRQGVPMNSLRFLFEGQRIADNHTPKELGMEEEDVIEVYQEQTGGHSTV
Sequence of UniProt Q15005 (Q15005 whole entry, looked up): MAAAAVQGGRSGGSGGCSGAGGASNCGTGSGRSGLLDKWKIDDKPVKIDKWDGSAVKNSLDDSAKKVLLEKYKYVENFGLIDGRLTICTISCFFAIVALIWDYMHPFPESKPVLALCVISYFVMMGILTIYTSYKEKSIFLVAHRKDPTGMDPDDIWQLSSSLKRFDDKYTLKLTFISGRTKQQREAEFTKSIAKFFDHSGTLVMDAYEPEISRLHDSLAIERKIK

| Target | log2 fold change [1] | log2 fold change [2] | log2 fold change [3] | log2 fold change [4] | log2 fold change (entinostat) | log2 fold change (vorinostat) | log2 fold change (citarinostat) | log2 fold change (silmitasertib) | log2 fold change [5] | log2 fold change [6] | log2 fold change (entospletinib) |
| --- | --- | --- | --- | --- | --- | --- | --- | --- | --- | --- | --- |
| TK1 (UniProt P04183) | 0.021 | 0.018 | 0.02 | 0.031 | -0.068 | -0.007 | 0.016 | 0.013 | -0.025 | -0.027 | -0.012 |
| SNX6 (UniProt Q9UNH7) | -0.027 | -0.376 (active) | -0.403 (active) | 0.007 | 0.075 | 0.15 | 0.064 | -0.142 | -0.003 | -0.087 | -0.019 |
| SSR4 (UniProt P51571) | 0.032 | -0.013 | -0.011 | 0.023 | -0.011 | 0 | 0.019 | -0.029 | 0.004 | -0.056 | -0.021 |
| SNRNP27 (UniProt Q8WVK2) | 0.022 | -0.015 | -0.034 | -0.043 | -0.024 | -0.008 | -0.003 | 0.06 | 0.038 | -0.025 | 0.025 |
| SRSF4 (UniProt Q08170) | -0.059 | 0.036 | 0.196 | 0.03 | -0.002 | -0.02 | -0.028 | -0.005 | 0.206 | -0.228 | 0.134 |
| SUPT16H (UniProt Q9Y5B9) | -0.017 | -0.111 | -0.183 | -0.158 | 0.207 | 0.178 | 0.198 | 0.109 | -0.227 | 0.025 | -0.055 |
| SPCS2 (UniProt Q15005) | 0 | -0.002 | -0.072 | 0.143 | 0.016 | 0.024 | 0.224 | -0.001 | -0.021 | 0.23 | -0.145 |
| SYNE1 (UniProt Q8NF91) | -0.006 | -0.031 | -0.008 | 0.04 | -0.027 | 0.114 | 0.106 | -0.03 | -0.244 | 0.006 | -0.141 |
| TFB2M (UniProt Q9H5Q4) | -0.029 | -0.066 | -0.187 | -0.066 | 0.054 | 0.027 | 0.01 | 0.046 | -0.024 | 0.003 | -0.011 |
| SSRP1 (UniProt Q08945) | -0.017 | -0.012 | -0.078 | 0.003 | 0.007 | 0.059 | 0.155 | 0.007 | -0.171 | -0.013 | -0.027 |
| TIAL1 isoform 2 (UniProt Q01085) | -0.014 | -0.026 | -0.05 | -0.048 | -0.005 | 0.025 | -0.002 | -0.003 | 0.003 | -0.036 | 0.003 |
| SUMO1 (UniProt P63165) | -0.006 | -0.116 | 0.071 | -0.074 | -0.01 | -0.086 | -0.063 | -0.012 | 0.045 | -0.087 | 0.038 |
| STAT3 (UniProt P40763) | -0.001 | -0.047 | -0.2 | -0.092 | 0.089 | 0.101 | 0.062 | 0.103 | -0.036 | -0.016 | 0.026 |
| SLC25A4 (UniProt P12235) | -0.012 | -0.035 | -0.056 | -0.006 | -0.019 | -0.12 | -0.021 | 0.009 | -0.025 | -0.002 | -0.009 |
